SMILES strings stand for the structures. In all, about 360,000 compounds went through this assay and about 3,800 (1.1%) were called active. The sample holds actives, similar compounds and a random draw of the others, so the mix is not that of the screen.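 The calls were made as follows: active = compounds causing at least 50% loss of cell viability in the single-dose screen, relative to plate controls; inactive = the rest.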

In PubChem BioAssay AID624354 (Sanford-Burnham Center for Chemical Genomics, 2012) one finds inhibition (viability loss, TRAIL sensitization) data, which are given here for 93 compounds.

This assay is described as follows: TRAIL-exposed caspase-8 expressing cell killing – NB7+C8 cells, ATPlite luminescence, TRAIL sensitizer project, primary screen (AID 624354). Conditions: at 10 µM, hits give high values. On the technique in general: ATP-based viability assays read luminescence as a measure of living cells.
In the case of `Cc1ccc(-c2cc(C(=O)N/N=C/C=C/c3ccco3)c3ccccc3n2)cc1C`, the inhibition (viability loss, TRAIL sensitization) is 61.5% (active).
Take `CCOc1ccc(NC(=O)CCCCCN2C(=O)[C@@H]3Cc4ccccc4CN3C2=O)cc1`: the inhibition (viability loss, TRAIL sensitization) was 9.4% (inactive).
In the case of `COc1ccc(CN2C(=O)CN=C2Nc2ccc(C)cc2C)cc1` it was -15.6% (inactive); in that of `COc1cc(NC(=O)Nc2ccc(C)cc2)cc([N+](=O)[O-])c1`, 3.5% (inactive).
On to `Cn1cc([N+](=O)[O-])c(C(=O)Nc2ccc3c(c2)OCCO3)n1`, for which the inhibition (viability loss, TRAIL sensitization) is 23.6% (inactive).
Take `COc1cccc(/C=C/C(=O)Nc2ccc3c(c2)OCCO3)c1`: the inhibition (viability loss, TRAIL sensitization) was 64.9% (active).
In the case of `CC(C)CNC(=S)NC(=O)c1ccc(Cl)cc1` it was -9.78% (inactive); in that of `COc1cccc(/C=N\NC(=O)C2=NNC(=O)C2C)c1O` (stereo not drawn), 61.6% (active).
`O=C1/C(=C\c2ccc([N+](=O)[O-])cc2)CS(=O)(=O)C/C1=C/c1ccc([N+](=O)[O-])cc1`: the inhibition (viability loss, TRAIL sensitization) is 91.8% (active).
In the case of `Cc1ccc(-c2ccc(=O)n(CC(=O)NCCCN3CCCCC3)n2)cc1` it was 16% (inactive); in that of `Cn1nc(C(C)(C)C)c(NC(=O)c2sccc2Cl)c1C(C)(C)C`, 15.6% (inactive).
The figure for `Cc1ccsc1C(=O)OCC(=O)c1cc(C)n(CC2CCCO2)c1C` (stereo not drawn) is 75.4% (active); for `COc1ccc(N(C(=O)c2ccc(C)cc2)S(=O)(=O)c2cccs2)cc1` it is -2.28% (inactive); for `COc1ccc(OC)c(/C=N/NC(=O)c2ccc[n+](CC(=O)c3ccccc3)c2)c1` it is -13.4% (inactive).
The figure for `CCOC(=O)C1=C(c2ccccc2)N=C2SCC(=O)N2C1c1ccc(O)c(OC)c1` (stereo not drawn) is -13.7% (inactive); for `COC(=O)c1ccc(COC(=O)c2cnc(Cl)c(Cl)c2)cc1` it is 1.15% (inactive).
On to `COc1ccc(C(=O)Nc2ccccc2C(=O)N/N=C/c2ccc(O)c(OC)c2)cc1`, for which the inhibition (viability loss, TRAIL sensitization) is 95.8% (active).
In the case of `CC(C)Cn1c(N)c(C(=O)COC(=O)CN2C(=O)C3CC=CCC3C2=O)c(=O)n(C)c1=O` (stereo not drawn) it was 13.4% (inactive); in that of `CN(Cc1ccccc1)C(=O)COC(=O)/C=C/c1ccc2c(c1)OCO2`, -10.8% (inactive).
In the case of `CC1COc2ccccc2N1C(=O)c1ccc(F)cc1` (stereo not drawn) it was -8.83% (inactive); in that of `CCc1nnc(NS(=O)(=O)c2ccc(NC(=O)c3cccc(OC(F)(F)C(F)F)c3)cc2)s1`, -18.2% (inactive).
Turning to `CCOc1ccc2cc(C#N)c(SCC(=O)OC)nc2c1`, the inhibition (viability loss, TRAIL sensitization) was 51.7% (active).
In the case of `CC(C)(C)c1nc2ccccc2c(=O)n1N1C(=O)c2ccccc2C1=O` it was 11.4% (inactive); in that of `COC(=O)c1cccc(C(=O)N2CCCC(Nc3ccc4c(c3)OCCO4)C2)c1` (stereo not drawn), -3.93% (inactive).
The figure for `COC(=O)Cc1ccc(OC2(C)CCN(Cc3ccc4c(c3)OCCO4)C2)cc1` (stereo not drawn) is -7.8% (inactive).
As to `Cc1cc(Cl)c(S(=O)(=O)Nc2ccc3c(c2)OCCO3)cc1OCC(N)=O`, the inhibition (viability loss, TRAIL sensitization) was 1.34% (inactive).
Take `COc1cc(SC)ccc1C(=O)Nc1cc(C)ccn1`: the inhibition (viability loss, TRAIL sensitization) was 67.3% (active).
In the case of `COc1ccc(CCNCC(O)Cn2ccc3ccccc32)cc1OC` (stereo not drawn) it was -3.08% (inactive); in that of `COc1ccc(C2=Nc3cc(C)ccc3OC2)cc1`, 58.6% (active); in that of `Cc1ccnc(NC(=O)CNC(=O)c2ccccc2)c1`, -13.7% (inactive).
As to `O=C(CCCCCCCC(=O)N1CCCCC1)N1CCCCC1`, the inhibition (viability loss, TRAIL sensitization) was 1.6% (inactive).
The figure for `Cc1ccc(C(=O)NC(C)C(c2cccs2)N2CCOCC2)cc1C` (stereo not drawn) is -23.4% (inactive); for `COc1ccc(N2CC(C(=O)N[C@@H](C)C(=O)N3CCCCC3)CC2=O)cc1` (stereo partly drawn) it is 5.67% (inactive).
Consider `O=c1oc(/C=C/c2ccccc2)nc2ccccc12`, for which the inhibition (viability loss, TRAIL sensitization) is 77.8% (active).
The figure for `Cc1ccc(N2C(=O)C3C(c4ccccc4)(C2=O)C3(c2ccccc2)c2ccccc2)cc1` (stereo not drawn) is 11.6% (inactive); for `CCCCc1cc(=O)oc2cc(C)cc(OCc3nn[nH]n3)c12` it is 10.2% (inactive).
Consider `CCn1cc(C(=O)NCC(=O)NC(C)(C)CO)c(=O)c2cc3c(cc21)OCO3`, for which the inhibition (viability loss, TRAIL sensitization) was -16.5% (inactive).
The figure for `Cc1ccccc1C1CC(c2cccs2)=NN1S(C)(=O)=O` (stereo not drawn) is 1.64% (inactive).
In the case of `CCOC(=O)c1c(NC(=O)c2ccc(S(=O)(=O)N(C)CC3CCCO3)cc2)sc2c1CC(C)(C)NC2(C)C` (stereo not drawn) it was 26.5% (inactive); in that of `COc1ccc([N+](=O)[O-])cc1NC(=O)C(C)OC(=O)C1c2ccccc2Oc2ccccc21` (stereo not drawn), 5.23% (inactive); in that of `Cc1ccccc1S(=O)(=O)N1[C@@H](c2cccc(Cl)c2)C(C(=O)O)=CC[C@H]1c1ccc(Cl)cc1`, 15.5% (inactive).
The figure for `CCn1cc(-c2cc(C(=O)O)on2)c(C)n1` is -6.48% (inactive).
Consider `COc1ccc(CC(N)c2csc(NC(=O)Nc3ccc(C(C)C)cc3)n2)cc1` (stereo not drawn), for which the inhibition (viability loss, TRAIL sensitization) was 92.1% (active).
The figure for `COc1ccc2cc(CCl)c(Cl)nc2c1` is -1.84% (inactive); for `CCC1Oc2ccccc2N(CC(=O)NCCCN2CCN(CC)CC2)C1=O` (stereo not drawn) it is -10.7% (inactive).
In the case of `O=C(CCl)N(Cc1cccc([N+](=O)[O-])c1)c1cccc(Cl)c1` it was 92.3% (active); in that of `CCOC(=O)c1c(Cc2ccc(Cl)cc2)c[nH]c1C`, -5.16% (inactive).
In the case of `COCc1cc(=O)[nH]c2cc(NC(=O)C(F)(F)F)c(C)cc12` it was 1.06% (inactive); in that of `Cc1ccc(S(=O)(=O)N[C@H]2CCC[C@@H]2O)cc1`, 1.92% (inactive); in that of `Cc1ccc(C2Nc3ccccc3C(=O)N2CCN2CCNC2=O)cc1` (stereo not drawn), -20.4% (inactive).
As to `CCn1cc(CNC(=O)c2cc([N+](=O)[O-])c(C)c([N+](=O)[O-])c2)cn1`, the inhibition (viability loss, TRAIL sensitization) is 24.5% (inactive).
The figure for `CCn1c(NC(=O)c2nn(C)cc2Br)nc2ccccc21` is 16.9% (inactive); for `COc1ccc(-c2ccnc(SCC(=O)N3CCOCC3)n2)cc1` it is 28% (inactive); for `C#Cc1ccc(NC(=O)C2(C)CCN2C(=O)Cc2ccc(-c3ccccc3)cc2)cc1` (stereo not drawn) it is 73.3% (active).
In the case of `Cc1ccc(C(=O)O/N=C(\N)c2ccccn2)cc1Cl` it was 74.5% (active); in that of `O=C(Cn1c2[n+](c3ccc(C(F)(F)F)cc31)CCCCC2)Nc1c(F)cccc1F`, 3.77% (inactive); in that of `O=C(NCc1cccnc1)c1ccccc1NC(=O)c1c(F)cccc1F`, -13.9% (inactive).
In the case of `CCN(CC)S(=O)(=O)c1ccc(N2CCOCC2)c(NC(=O)C2CSC3(C)CCC(=O)N23)c1` (stereo not drawn) it was -1.07% (inactive); in that of `CC(C)(C)OC(=O)C[C@H]1C/C=C\C[C@@H](CC(=O)N[C@H](CO)Cc2ccccc2)C(=O)NC[C@@H](c2ccccc2)OC1=O`, -2.43% (inactive).
For `COCCCNC(=O)c1cccc2c(-c3ccc(O)c(OC)c3)coc12`, the inhibition (viability loss, TRAIL sensitization) was 14.2% (inactive).
As to `COc1ccc(CCNC(=O)CSc2nc(-c3ccc(OC)c(OC)c3)ccc2C#N)cc1`, the inhibition (viability loss, TRAIL sensitization) is 28% (inactive).
`Cc1nc2ccc(S(=O)(=O)NCC(=O)NCCN3CCCCC3C)cc2s1` (stereo not drawn): the inhibition (viability loss, TRAIL sensitization) is -1.47% (inactive).
The figure for `CSCCC(NC(N)=O)C(=O)N(C)CC(=O)Nc1ccc(C)cc1` (stereo not drawn) is -24.9% (inactive).
The figure for `Cn1c(-c2ccc(C(=O)c3ccccc3)s2)nc2ccccc21` is 66.6% (active); for `Nc1nc(NC(=O)/C=C/c2ccccc2)nn1-c1ccccc1` it is 15% (inactive).
In the case of `Cc1ccc(S(=O)(=O)N(CC(=O)Nc2cccc([N+](=O)[O-])c2)Cc2ccc(Cl)cc2)cc1` it was 4.71% (inactive); in that of `Cc1cc(C)c(S(=O)(=O)NN=C2c3ccccc3[C@H]3Cc4csc[n+]4[C@@H]23)c(C)c1`, -3.55% (inactive); in that of `CN(C)C(=O)CCc1ccc2c3c([nH]c2c1)[C@]1(CCc2ccccc2)[C@@H](C(=O)N2CCCCC2)C[C@H](CC(=O)NCCC2=CCCCC2)C(=O)N1CC3`, 13.2% (inactive).
Turning to `C/C(=N\NC(=O)COc1ccc(C)cc1[N+](=O)[O-])c1ccc2c(c1)OCCO2`, the inhibition (viability loss, TRAIL sensitization) is -2.67% (inactive).
The figure for `CCC(=O)N(Cc1cc2ccccc2[nH]c1=O)c1ccc(OC)cc1` is -1.03% (inactive); for `CN1CC(c2ccccc2)C2(COc3ccccc3C2=O)C12C(=O)Nc1ccccc12` (stereo not drawn) it is 1.61% (inactive); for `CN1C(=O)c2ccccc2C(C(=O)NCCCN2CCCC2)C1c1c[nH]c2ccccc12` (stereo not drawn) it is 61.6% (active).
The figure for `ClC1(Cl)CC1CSc1ncn[nH]1` (stereo not drawn) is -13.6% (inactive).
The figure for `C=CCN(CC=C)S(=O)(=O)c1ccc(C(=O)Nc2nc3c(s2)CCc2ccccc2-3)cc1` is 28.5% (inactive).
For the compound `Cc1ccc(NC(=O)N2CCC(C(=O)NCc3ccc(F)cc3)CC2)cc1`, the inhibition (viability loss, TRAIL sensitization) is 1.96% (inactive).
On to `COCc1cc(=O)oc2cc(NS(=O)(=O)c3ccc(C)cc3)ccc12`, for which the inhibition (viability loss, TRAIL sensitization) was 2.58% (inactive).
The figure for `O=C(COC(=O)c1ccc(O)cc1O)c1ccc2c(c1)OCCO2` is 0.773% (inactive).
The figure for `CCOC(=O)CCc1c(C)c2ccc(OCc3nn[nH]n3)c(C)c2oc1=O` is -5.29% (inactive); for `COc1ccc(C=C(C#N)C#N)c(CSc2ccccn2)c1` it is 1.8% (inactive); for `CCOCCCN(C(=O)Cn1nnc(-c2ccc(OC)c(OC)c2)n1)C(CC)C(=O)NC1CCCC1` (stereo not drawn) it is -5.95% (inactive).
In the case of `CCOc1ccc(CCNC(=O)COC(=O)CCS(=O)(=O)c2ccc(C)cc2)cc1OCC` it was 6.55% (inactive); in that of `Cc1ccc2nc(-c3ccncc3)cc(C(=O)Nc3ccncc3)c2c1`, 54% (active); in that of `O=C(NCc1ccccc1)C(c1ccc(F)cc1)N1CCN(C(=O)C2CCCO2)CC1` (stereo not drawn), 3.33% (inactive).
On to `COc1ccc(-n2nnnc2-c2nc3ccccc3s2)cc1`, for which the inhibition (viability loss, TRAIL sensitization) was 64.4% (active).
In the case of `O=[N+]([O-])c1cc(Br)c(O)c(/C=N/Nc2nc3ccccc3s2)c1` it was 51.2% (active).
`CS(=O)(=O)c1cccc(-c2ccc3nncn3c2)c1`: the inhibition (viability loss, TRAIL sensitization) is 1.26% (inactive).
The figure for `O=C(CSc1ncnc2c1nnn2Cc1ccc(F)cc1)NC1CCCC1` is -9.39% (inactive); for `C=CCNC(=O)c1ccc2c3n(nc2c1)-c1ccc(C)cc1CO3` it is 47.7% (inactive).
In the case of `Cc1[nH]n(-c2ccccc2)c(=O)c1/C=N/NC(=O)c1ccoc1C` it was 53.8% (active).
The figure for `COc1nnc(-c2ccc(C)c(S(=O)(=O)N(C)C)c2)c2ccccc12` is -6.56% (inactive).
Regarding `CCCOc1ccc(Cc2c(Cl)nc(SC)nc2NC)cc1`, the inhibition (viability loss, TRAIL sensitization) was 31.2% (inactive).
In the case of `Cn1c(NN)nc2sc3c(c2c1=O)CCC3` it was -10.7% (inactive).
In the case of `Cc1nc(NC(=O)c2ccc3c(c2)OCCO3)ccc1Br` it was 21.7% (inactive).
